Most compounds without a hit are left out; they make up all but 4.6% or so of the library.
D1 antagonist: blocks dopamine activation of the human D1 receptor | HEK293 TREx D1 cells, calcium flux, dopamine EC80; active compounds read low | 3.2% of 360,000 active | activity change, negative = inhibition, % at 10 µM | AID 504652 | P21728; in the data active means activity change below about -30%; further: on the % scale 0 is the no-effect control and ±100 the full control effect
Target sequence (P21728 whole entry, looked up): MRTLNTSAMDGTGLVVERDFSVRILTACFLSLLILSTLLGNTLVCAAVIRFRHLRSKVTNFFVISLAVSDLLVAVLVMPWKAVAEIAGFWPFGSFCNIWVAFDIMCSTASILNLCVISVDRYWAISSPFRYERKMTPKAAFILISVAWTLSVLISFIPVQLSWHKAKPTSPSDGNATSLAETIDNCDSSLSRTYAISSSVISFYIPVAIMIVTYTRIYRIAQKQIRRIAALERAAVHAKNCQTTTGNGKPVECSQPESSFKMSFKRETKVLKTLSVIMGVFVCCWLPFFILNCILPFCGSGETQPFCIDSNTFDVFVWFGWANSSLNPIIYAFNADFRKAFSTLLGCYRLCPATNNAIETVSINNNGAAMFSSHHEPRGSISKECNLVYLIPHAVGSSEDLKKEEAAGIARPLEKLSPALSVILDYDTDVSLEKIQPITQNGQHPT
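Antagonism measured as reduced calcium response to an EC80 dopamine addition following 180 s compound pre-read; cells were inducible HEK293 Trex D1 plated overnight at 30 C, read kinetically at 1 cycle/sec.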
D1 agonist: human D1 receptor agonism. 1% of 360,000 active. activation, % at 2 µM. HEK293 T-REx D1 cells, calcium flux, agonist mode. P21728. AID 504660; further: 0% is about no effect
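Inducible HEK293 T-REx D1 cells, force-coupled to calcium signalling, were plated at 4000 cells/well with tetracycline and held overnight at 30 C. After no-wash calcium dye loading, compound-evoked calcium rise over 180 s flagged agonists.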
D1 potentiator: human D1 dopamine receptor positive modulation; P21728; HEK293 TREx D1 cells, calcium flux, dopamine EC20 potentiation; potentiation, % at 10 µM; 0.036% of 360,000 active; in the data active means potentiation above about 30%; further: 0% is about no effect
TRHR agonist: TRH receptor (human) agonism. TRHR cells, calcium flux fluo-8, FDSS agonist mode. AID 493084. 0.18% of 360,000 active. P34981. activation, % at 2 µM; further: 0% is about no effect
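TRHR-expressing cells, plated overnight in medium with 10% serum, were loaded with fluo-8 calcium dye at room temperature. After a 10 s baseline, library compound was pin-added and calcium release was recorded kinetically (ex 480/em 530) as agonist response.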
TRHR enhancer: TRH receptor (human) allosteric enhancement. P34981. TRHR cells, fluo-8 calcium fluorescence, EC20 TRH enhancement. enhancement, % at 2 µM. 0.66% of 360,000 active. AID 493056; in the data active means enhancement above about 30%; further: 0% is about no effect
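Enhancer read-out: after compound pinning and an initial kinetic agonist-mode read, an EC20 of TRH (10 nM final) was injected and fluo-8 calcium signal (Ex 480/Em 530) followed at 1 s/cycle for 100 cycles in TRHR-expressing cells.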
* marks the source's active call; other numbers are inactive results; . = no result given; ! = repeats disagree. Unless noted, no stated cut-off is given here; in the data, active means activation above about 30%; inactive means the rest.

SMILES	D1 antagonist	D1 agonist	D1 potentiator	TRHR agonist	TRHR enhancer
Cc1ccc(OCC(=O)N(C)CC(=O)N(CC(C)C)c2c(N)n(CC(C)C)c(=O)[nH]c2=O)c(C)c1	-31.0*	1.2	-2.9	-0.3	-2.7
CN(C)C(=O)N1CCC(C(=O)NCc2ccccc2)CC1	-18.2	2.8	-2.0	-0.1	34.4*
Cc1ccc(C(=O)NC(C)C(c2cccs2)N2CCCC2)s1 (stereo unspecified)	2.0	1.6	0.2	-0.5	-3.5
O=C1CCCC2=C1C(c1ccc(O)c(Br)c1)C1=C(CCCC1=O)N2c1ccccc1	-36.5*	9.5	0.6	0.2	-5.4
CC(C)Oc1ccc(C(=O)Nc2ccc([N+](=O)[O-])cc2)cc1	-15.3	36.3*	-8.9	0.5	-2.9
CSc1ccccc1OC1CCN(Cc2ccccc2)CC1	-87.9*	15.2	-8.1	-0.2	12.7
CC(=O)Nc1cccc2c1C(=O)N(c1cccc(OC(C)=O)c1)C2=O	23.3	11.4	-4.6	-0.3	-0.3
COc1ccc(C(=O)c2oc3ccccc3c2NC(=O)COc2ccc(C)cc2)cc1	-8.4	3.5	0.2	0.2	1.6
CC(C)N(C(=O)CN1CCN(C(=O)C2COc3ccccc3O2)CC1)C(C)C (stereo unspecified)	-1.1	1.7	-6.9	1.4	1.7
CCOC(=O)C1CCC(CN(Cc2c(Cl)cccc2Cl)S(=O)(=O)c2ccc(F)cc2)CC1 (stereo unspecified)	-38.0*	8.6	-1.0	1.5	3.6
CCn1c(C)cc(/C=C2/SC(=S)NC2=O)c1C	-1.6	15.8	-6.2	4.2	5.3
CCOc1ccc(CCNC(=O)c2cn(-c3cccc(OC)c3)c(=O)c3ccccc23)cc1	-41.7*	0.9	-3.1	-0.1	10.3
Cc1cc(-c2cc(C(=O)NCc3ccccc3)on2)nc(NCC2CC2)n1	6.6	10.7	-3.2	1.1	3.9
Cc1ccc2c(c1)c(=O)c1ccccc1n2CCCC(=O)Nc1cc(Cl)ccc1C	-8.8	0.1	2.9	-0.3	3.9
COc1cccc(N2CCN(C(=O)c3ccc(N4C(=O)NC5CC4(C)Oc4ccccc45)cc3)CC2)c1 (stereo unspecified)	7.8	1.4	-8.8	-0.2	-7.8
S=c1[nH]ncn1/N=C/c1ccccc1	-30.4*	2.8	-6.3	0.0	-15.5
CCOc1ccc(N/C(=C(/C(Cl)=C(Cl)Cl)[N+](=O)[O-])n2cncn2)cc1	12.7	2.0	-0.1	1.7	4.7
COc1ccc(N(C(=O)c2ccco2)S(=O)(=O)c2ccc(F)cc2)cc1	-57.7*	6.7	-10.4	0.8	2.8
O=C(CSc1nnc(-c2ccc(O)cc2)o1)c1ccc(Br)cc1	30.1	38.5*	-1.6	1.7	3.5
CCN(CC)C(=O)c1sc2c(c1C)c(=O)n(-c1ccc(OC)cc1OC)c(=O)n2CC(=O)Nc1ccccc1	1.8	27.0	-1.6	0.1	-6.7
Cc1cccc(C(=O)N2CCN=C2SCc2ccc([N+](=O)[O-])cc2)c1	5.2	6.4	3.8	0.2	0.9
CCc1nc2ccc(C(=O)NCCCN3CCN(c4ccccc4F)CC3)cc2nc1CC	-32.0*	1.5	-8.4	-1.3	2.3
COc1ccc(-n2ccnc2SCC(=O)Nc2ccccc2)cc1	-4.2	3.3	-3.3	-0.3	4.9
O=C(NCCS(=O)(=O)N1CCN(c2ccccc2F)CC1)c1ccc(F)c(F)c1	-33.3*	-0.3	-11.5	-0.4	-2.6
O=C(CSc1nccc(=O)[nH]1)Nc1ccc(Oc2ccccc2)cc1	-57.0*	2.2	-9.6	0.3	-3.6
SMILES	D1 antagonist	D1 agonist	D1 potentiator	TRHR agonist	TRHR enhancer
CCCCCCCCCn1c2c(c(=N)c3c1CCC3)CCCC2	8.1	84.6*	1.7	4.0	-1.4
CCCCC1CCC(C(=O)N2CC(=O)Nc3ccc(Cl)cc3C2c2ccc(F)cc2)CC1 (stereo unspecified)	-9.4	0.0	-0.9	0.4	3.1
Cc1cccc(NC(=O)c2ccc(C(=O)Nc3cccc(C)c3C)cc2)c1C	-2.2	1.2	-0.8	-1.0	-3.3
O=C(C1CCC(=O)N1Cc1ccccc1Cl)N1CCN(c2ccc(F)cc2)CC1 (stereo unspecified)	-48.2*	-0.4	-6.0	0.1	-0.3
Cc1nn(Cc2ccc(C(=O)Nc3ccccc3C(F)(F)F)o2)c(C)c1Br	-65.1*	24.5	-4.5	0.7	-8.4
COc1ccc(N/C(N)=N/c2nc(C)cc(=O)[nH]2)cc1	-36.6*	4.5	-1.6	0.3	7.1
CC(=O)c1c(C)n(-c2cccc(Cl)c2)c2ccc(O)cc12	-0.8	0.5	-3.0	-0.9	3.1
O=C(NCCCN1CCN(c2cccc(Cl)c2)CC1)C1CCC(=O)N1Cc1ccccc1Cl (stereo unspecified)	-38.3*	11.2	-9.8	0.0	-4.3
CCCCCCNC(=O)CC(c1ccccc1)c1cc(Br)ccc1O (stereo unspecified)	13.9	7.0	-1.6	-0.1	8.5
COc1ccc(C(=O)NCCc2csc(-c3ccc(Cl)cc3)n2)cc1	-24.6	4.2	-5.7	-0.4	-1.1
Cn1nc(-c2ccccc2F)c2cc(C(=O)N3CCN(c4ccccc4F)CC3)sc21	-16.4	8.9	-1.2	0.6	-9.1
O=C(Oc1cc(=O)oc2ccccc12)c1ccccc1	-16.1	-0.2	2.0	0.1	1.8
CN1CCN(C2=Nc3c(Cl)cc(Cl)c4cccc2c34)CC1	-8.8	5.8	-1.9	5.5	-1.2
O=C(NCc1ccc(F)cc1Cl)C1CCN(S(=O)(=O)N2CCCCC2)CC1	-17.9	50.2*	-10.2	-0.2	3.2
O=C(NCCCN1CCN(c2ccccc2F)CC1)c1ccc2nc(CCc3ccccc3)oc2c1	-31.4*	19.2	-4.8	0.0	7.3
COc1ccc2c(c1)CC(C(=O)Nc1cc(OC)c(OC)c(OC)c1)CO2 (stereo unspecified)	3.7	2.7	5.4	0.0	7.3
COc1cc2[nH]cc(C(=O)NCc3ccccc3)c(=O)c2cc1OC	0.5	2.6	-6.2	0.1	-4.4
Cc1cccc(-c2nnc(-c3cccc(NC(=O)Cc4cccs4)c3)o2)c1	-40.3*	4.0	0.8	0.2	-6.3
CCOC(=O)c1sc(NC(=O)CCN2C(=O)c3cccc([N+](=O)[O-])c3C2=O)c(C(=O)OCC)c1C	-32.7*	1.5	1.8	0.1	-3.5
Cc1cc(CNC(=O)COC(=O)Cn2[nH]c(=O)c3ccccc3c2=O)cc(C)c1O	-20.4	1.1	0.5	0.0	1.4
N#Cc1ccc(OC(=O)c2cc(-c3ccc4c(c3)OCCO4)on2)cc1	-8.2	33.4*	0.5	-1.2	6.3
COC(=O)c1cccnc1-n1c(=O)c2cccnc2n(CC(=O)Nc2cccc(C(F)(F)F)c2)c1=O	3.6	3.8	0.4	0.3	0.8
O=C(CNC(=O)c1cccc2ccccc12)OC(C(=O)Nc1cc(C(F)(F)F)ccc1Cl)c1ccccc1 (stereo unspecified)	12.7	-1.4	5.0	2.1	-3.6
CCc1nnc(NS(=O)(=O)c2ccc(NC(=S)NC(=O)c3ccc(OC)c(OC)c3)cc2)s1	-2.4	1.9	5.3	0.1	-4.9
COc1ccc(OC)c(CNC(=O)C2CCN(S(=O)(=O)c3ccc4[nH]c(=O)oc4c3)CC2)c1	-22.6	0.2	-4.0	0.2	-4.0
